The supplement of paper PMC6411743
± gives the standard deviation of the averaged measurements. The full data set covers some 6,200 targets. This sample favours those with the largest changes.

Compound: Nc1ncnc2c1ncn2[C@@H]1O[C@H](COP(=O)(O)OP(=O)(O)NP(=O)(O)O)[C@@H](O)[C@H]1O [adenylyl imidodiphosphate]
Assay: NP40-soluble protein abundance relative to vehicle (solubility fold change) (ratio); higher = more soluble protein in presence of AMP-PNP
How it was run: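 Crude Jurkat lysate, prepared by Dounce homogenisation, was exposed to eight concentrations from 0.1 to 10 mM for 10 min at room temperature and then 3 min at 37 °C. Solubilisation used 0.8% NP40 with benzonase for 60 min at 4 °C, followed by ultracentrifugation and TMT labelling of the supernatant for LC-MS/MS. After vsn normalisation of intensities, each value is the fold change against the detergent-processed vehicle within each replicate, across three independent experiments.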

Chain of UniProt Q9NWH9 (Q9NWH9 whole entry, one chain of several): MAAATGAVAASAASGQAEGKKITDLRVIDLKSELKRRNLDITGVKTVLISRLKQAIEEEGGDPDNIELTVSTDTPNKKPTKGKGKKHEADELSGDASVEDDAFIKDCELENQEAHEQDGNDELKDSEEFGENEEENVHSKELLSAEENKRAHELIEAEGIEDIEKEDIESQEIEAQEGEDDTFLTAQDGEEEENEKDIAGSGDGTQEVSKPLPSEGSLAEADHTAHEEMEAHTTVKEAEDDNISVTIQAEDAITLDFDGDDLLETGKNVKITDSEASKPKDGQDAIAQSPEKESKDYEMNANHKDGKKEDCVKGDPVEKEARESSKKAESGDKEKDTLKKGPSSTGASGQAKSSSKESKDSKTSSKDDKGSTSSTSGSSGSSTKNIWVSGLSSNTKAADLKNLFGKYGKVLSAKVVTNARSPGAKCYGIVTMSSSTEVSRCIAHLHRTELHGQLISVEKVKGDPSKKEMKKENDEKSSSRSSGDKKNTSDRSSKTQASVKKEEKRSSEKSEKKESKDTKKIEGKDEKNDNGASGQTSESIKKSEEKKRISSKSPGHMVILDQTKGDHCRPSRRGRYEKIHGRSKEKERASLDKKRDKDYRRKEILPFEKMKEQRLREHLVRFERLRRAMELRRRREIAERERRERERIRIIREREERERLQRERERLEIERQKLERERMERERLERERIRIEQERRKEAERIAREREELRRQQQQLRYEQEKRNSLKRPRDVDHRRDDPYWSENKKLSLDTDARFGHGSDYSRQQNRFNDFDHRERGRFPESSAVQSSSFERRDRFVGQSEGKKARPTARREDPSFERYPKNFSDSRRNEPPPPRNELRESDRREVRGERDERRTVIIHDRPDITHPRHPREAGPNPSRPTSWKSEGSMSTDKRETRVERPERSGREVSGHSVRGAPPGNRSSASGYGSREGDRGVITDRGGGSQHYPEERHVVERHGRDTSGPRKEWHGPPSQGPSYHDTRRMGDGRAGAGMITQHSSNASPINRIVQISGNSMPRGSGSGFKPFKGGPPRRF
Chain of UniProt Q8N465 (Q8N465 whole entry, one chain of several): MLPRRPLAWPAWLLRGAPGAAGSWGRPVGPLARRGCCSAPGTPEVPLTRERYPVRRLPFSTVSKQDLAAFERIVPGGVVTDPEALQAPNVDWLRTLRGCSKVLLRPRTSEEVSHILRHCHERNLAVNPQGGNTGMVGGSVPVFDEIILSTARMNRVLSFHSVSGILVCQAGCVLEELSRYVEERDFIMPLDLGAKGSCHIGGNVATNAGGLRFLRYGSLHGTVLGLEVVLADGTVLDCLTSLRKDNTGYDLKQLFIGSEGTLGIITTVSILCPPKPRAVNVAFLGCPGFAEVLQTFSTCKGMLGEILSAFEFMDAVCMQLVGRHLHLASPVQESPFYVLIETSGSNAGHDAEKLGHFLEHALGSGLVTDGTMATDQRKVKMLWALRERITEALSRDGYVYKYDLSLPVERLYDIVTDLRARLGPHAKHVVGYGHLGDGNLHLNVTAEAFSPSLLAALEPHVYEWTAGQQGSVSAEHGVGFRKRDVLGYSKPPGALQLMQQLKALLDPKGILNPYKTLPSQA
Chain of UniProt Q5TC12 (Q5TC12 whole entry, one chain of several): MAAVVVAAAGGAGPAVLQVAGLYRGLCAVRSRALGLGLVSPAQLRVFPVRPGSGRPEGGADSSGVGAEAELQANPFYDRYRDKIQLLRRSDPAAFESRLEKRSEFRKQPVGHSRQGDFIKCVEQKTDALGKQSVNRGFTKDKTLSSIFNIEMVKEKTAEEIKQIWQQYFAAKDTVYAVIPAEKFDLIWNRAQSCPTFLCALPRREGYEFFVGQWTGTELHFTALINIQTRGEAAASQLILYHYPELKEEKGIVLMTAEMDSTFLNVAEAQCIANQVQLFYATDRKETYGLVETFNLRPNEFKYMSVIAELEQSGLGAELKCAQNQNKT
Chain of UniProt P17480 (P17480 whole entry, one chain of several): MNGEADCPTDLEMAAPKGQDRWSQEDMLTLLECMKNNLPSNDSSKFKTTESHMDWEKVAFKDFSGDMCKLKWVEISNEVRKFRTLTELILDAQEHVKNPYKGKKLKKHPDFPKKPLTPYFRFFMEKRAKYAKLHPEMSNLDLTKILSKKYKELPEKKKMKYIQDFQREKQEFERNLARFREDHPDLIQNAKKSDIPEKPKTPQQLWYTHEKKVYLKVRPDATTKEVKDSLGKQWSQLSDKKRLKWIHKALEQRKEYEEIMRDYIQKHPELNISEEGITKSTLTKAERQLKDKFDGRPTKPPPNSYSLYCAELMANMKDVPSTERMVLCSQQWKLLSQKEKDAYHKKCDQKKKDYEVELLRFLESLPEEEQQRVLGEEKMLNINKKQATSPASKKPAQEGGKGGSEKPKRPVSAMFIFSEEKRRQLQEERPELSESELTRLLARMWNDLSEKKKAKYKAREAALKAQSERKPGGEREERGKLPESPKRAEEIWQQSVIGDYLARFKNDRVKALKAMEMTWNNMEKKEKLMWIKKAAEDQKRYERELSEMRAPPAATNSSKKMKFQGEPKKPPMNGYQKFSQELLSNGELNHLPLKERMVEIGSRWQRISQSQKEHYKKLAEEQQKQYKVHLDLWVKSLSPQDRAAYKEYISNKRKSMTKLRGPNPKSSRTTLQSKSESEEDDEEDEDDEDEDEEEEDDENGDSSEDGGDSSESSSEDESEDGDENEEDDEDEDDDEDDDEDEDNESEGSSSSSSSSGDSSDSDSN
Chain of UniProt Q9UKT5 (Q9UKT5 whole entry, one chain of several): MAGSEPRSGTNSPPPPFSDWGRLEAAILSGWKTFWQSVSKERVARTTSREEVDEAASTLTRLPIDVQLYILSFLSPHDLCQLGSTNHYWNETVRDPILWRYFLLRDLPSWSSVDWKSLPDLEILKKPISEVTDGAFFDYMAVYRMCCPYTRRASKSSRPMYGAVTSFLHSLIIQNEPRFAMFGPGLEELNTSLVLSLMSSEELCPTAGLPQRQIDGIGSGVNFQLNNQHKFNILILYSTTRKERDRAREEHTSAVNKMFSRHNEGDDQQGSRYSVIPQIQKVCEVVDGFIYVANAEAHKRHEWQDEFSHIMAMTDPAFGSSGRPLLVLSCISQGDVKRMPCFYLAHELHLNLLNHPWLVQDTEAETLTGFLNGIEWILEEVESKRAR
Chain of UniProt Q5VW38 (Q5VW38 whole entry, one chain of several): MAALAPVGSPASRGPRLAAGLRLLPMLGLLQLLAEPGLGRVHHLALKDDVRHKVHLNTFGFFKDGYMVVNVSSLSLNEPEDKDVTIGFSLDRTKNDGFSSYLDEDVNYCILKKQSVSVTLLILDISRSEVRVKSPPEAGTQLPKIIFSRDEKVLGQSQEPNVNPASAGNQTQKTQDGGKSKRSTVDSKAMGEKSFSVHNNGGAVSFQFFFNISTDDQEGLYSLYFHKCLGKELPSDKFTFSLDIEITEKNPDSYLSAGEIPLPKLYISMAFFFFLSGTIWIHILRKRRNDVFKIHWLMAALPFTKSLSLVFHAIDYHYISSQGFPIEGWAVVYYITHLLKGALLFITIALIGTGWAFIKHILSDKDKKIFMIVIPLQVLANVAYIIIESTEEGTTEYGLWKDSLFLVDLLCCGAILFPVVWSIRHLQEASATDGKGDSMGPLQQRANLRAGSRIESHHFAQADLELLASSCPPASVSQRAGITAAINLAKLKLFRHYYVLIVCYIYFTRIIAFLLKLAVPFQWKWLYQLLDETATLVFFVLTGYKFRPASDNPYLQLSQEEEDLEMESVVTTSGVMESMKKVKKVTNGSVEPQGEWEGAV
Chain of UniProt Q9H2H9 (Q9H2H9 whole entry, one chain of several): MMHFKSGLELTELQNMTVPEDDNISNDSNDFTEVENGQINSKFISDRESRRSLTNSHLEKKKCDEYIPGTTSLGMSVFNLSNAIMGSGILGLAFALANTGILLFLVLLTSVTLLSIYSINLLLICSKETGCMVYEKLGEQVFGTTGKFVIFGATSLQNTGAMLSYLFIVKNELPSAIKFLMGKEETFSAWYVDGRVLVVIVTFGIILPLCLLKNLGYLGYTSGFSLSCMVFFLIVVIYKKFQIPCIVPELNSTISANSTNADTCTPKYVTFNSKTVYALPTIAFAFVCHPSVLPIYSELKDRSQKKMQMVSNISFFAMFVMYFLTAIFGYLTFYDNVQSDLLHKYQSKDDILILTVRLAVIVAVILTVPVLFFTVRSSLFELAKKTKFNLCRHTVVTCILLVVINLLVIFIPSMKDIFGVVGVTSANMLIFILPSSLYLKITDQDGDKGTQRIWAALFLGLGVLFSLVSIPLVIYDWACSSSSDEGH
Chain of UniProt Q96C01 (Q96C01 whole entry, one chain of several): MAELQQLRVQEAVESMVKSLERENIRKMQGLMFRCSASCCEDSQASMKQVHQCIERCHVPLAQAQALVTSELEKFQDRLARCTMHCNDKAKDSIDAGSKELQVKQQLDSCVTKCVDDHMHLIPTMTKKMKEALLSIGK
Chain of UniProt O00629 (O00629 whole entry): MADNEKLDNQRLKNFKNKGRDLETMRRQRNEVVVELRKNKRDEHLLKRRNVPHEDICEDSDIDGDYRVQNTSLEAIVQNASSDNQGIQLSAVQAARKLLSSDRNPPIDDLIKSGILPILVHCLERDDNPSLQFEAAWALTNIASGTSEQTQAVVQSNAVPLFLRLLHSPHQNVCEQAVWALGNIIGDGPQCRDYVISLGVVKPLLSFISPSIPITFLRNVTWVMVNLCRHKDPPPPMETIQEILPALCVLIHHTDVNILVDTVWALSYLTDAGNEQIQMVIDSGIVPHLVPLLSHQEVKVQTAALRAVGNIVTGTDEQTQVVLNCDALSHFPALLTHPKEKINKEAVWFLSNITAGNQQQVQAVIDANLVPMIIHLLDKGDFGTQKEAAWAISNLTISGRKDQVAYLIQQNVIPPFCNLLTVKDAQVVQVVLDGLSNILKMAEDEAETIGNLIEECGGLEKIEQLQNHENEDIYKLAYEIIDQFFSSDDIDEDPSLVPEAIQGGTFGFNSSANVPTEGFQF
Chain of UniProt P61020 (P61020 whole entry, one chain of several): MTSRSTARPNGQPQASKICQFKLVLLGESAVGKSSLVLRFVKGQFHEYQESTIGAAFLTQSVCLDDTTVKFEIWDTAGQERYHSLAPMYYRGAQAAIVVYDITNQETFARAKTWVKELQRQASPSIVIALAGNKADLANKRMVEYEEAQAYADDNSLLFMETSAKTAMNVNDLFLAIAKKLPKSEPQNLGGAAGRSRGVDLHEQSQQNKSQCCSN

Target	NP40-soluble protein abundance (concentration: 1mM)	NP40-soluble protein abundance (concentration: 2mM)	NP40-soluble protein abundance (concentration: 4mM)	NP40-soluble protein abundance (concentration: 6mM)	NP40-soluble protein abundance (concentration: 8mM)	NP40-soluble protein abundance (concentration: 10mM)
E9PLT2|P17480|P17480-2 (UniProt P17480)	1.08 ± 0.032	1.23 ± 0.06	1.32 ± 0.055	1.47 ± 0.026	1.56 ± 0.027	1.73 ± 0.044
F8VXC8|Q8TAQ2|Q8TAQ2-2|Q8TAQ2-3 (UniProt Q8TAQ2)	1.03 ± 0.034	1.07 ± 0.04	1.04 ± 0.047	1.04 ± 0.1	1.04 ± 0.064	1.09 ± 0.1
KPNA4 (UniProt O00629)	1.07 ± 0.029	1.074 ± 0.0097	1.07 ± 0.016	1.03 ± 0.047	1.05 ± 0.051	1.05 ± 0.037
F8VX04|Q9H2H9 (UniProt Q9H2H9)	1.14 ± 0.1	1.36 ± 0.19	1.1 ± 0.051	1.06 ± 0.094	1.01 ± 0.087	1.13 ± 0.19
H0YLE6|Q9NWH9 (UniProt Q9NWH9)	1.05 ± 0.044	1.11 ± 0.083	1.08 ± 0.039	1.12 ± 0.092	1.11 ± 0.094	1.17 ± 0.094
G3V4X1|P62191|P62191-2 (UniProt P62191)	0.942 ± 0.045	0.906 ± 0.049	0.888 ± 0.079	0.896 ± 0.1	0.882 ± 0.1	0.89 ± 0.12
I3L448|Q5TC12 (UniProt Q5TC12)	1.01 ± 0.033	1.02 ± 0.015	1.01 ± 0.039	0.992 ± 0.029	0.965 ± 0.027	0.977 ± 0.039
A0A0A6YYH1|H0YLI7|P59780|Q7Z6K5-2 (UniProt Q7Z6K5+P59780+H0YLI7)	1 ± 0.04	1.01 ± 0.011	0.9742 ± 0.0072	0.974 ± 0.028	0.965 ± 0.032	0.968 ± 0.017
E7EQY1|Q96C01 (UniProt Q96C01)	1.01 ± 0.036	1.11 ± 0.07	0.988 ± 0.082	0.991 ± 0.062	0.958 ± 0.062	0.968 ± 0.11
F8VVZ0|P61020 (UniProt P61020)	1.03 ± 0.028	0.993 ± 0.013	1.01 ± 0.024	1.07 ± 0.026	1.08 ± 0.064	1.05 ± 0.018
A0A0A6YYC8|I3L1I5 (UniProt I3L1I5)	1.01 ± 0.027	1.02 ± 0.04	1.02 ± 0.012	1.01 ± 0.023	1 ± 0.02	1.009 ± 0.0072
G5E994|Q5VW38|Q5VW38-2 (UniProt Q5VW38)	1.026 ± 0.0089	1.01 ± 0.018	0.976 ± 0.02	0.983 ± 0.024	1.01 ± 0.021	1.018 ± 0.0091
N4BP1 (UniProt O75113)	1.01 ± 0.014	1.02 ± 0.039	1.02 ± 0.032	0.979 ± 0.027	0.96 ± 0.012	0.954 ± 0.028
F8WCF9|G5E9E8|Q8N465|Q8N465-2|Q8N465-3 (UniProt Q8N465)	0.983 ± 0.03	1.01 ± 0.012	0.992 ± 0.01	1.04 ± 0.035	1.02 ± 0.032	1.03 ± 0.02
D6RAJ6|Q9UKT5|Q9UKT5-2 (UniProt Q9UKT5)	1.01 ± 0.035	0.996 ± 0.032	0.986 ± 0.024	0.975 ± 0.026	0.983 ± 0.035	0.981 ± 0.045
